# Several values for one entry are separate records, joined by “and”; a condition that tells them apart may be missing. Equal entries are not always repeated. Records with an inconclusive call do not appear. Where a call stands in place of a potency, no number is given. Where a structure was tested more than once in an assay, its records may differ in their call. Activity calls are given as the source filed them. The call rests on the fitted dose curve; in most records, active means well fitted curve in the direction sought with a large enough effect in the repeat runs; inconclusive means weak or mixed curves; inactive means no such curve, though single readings can be large; an effect the other way counts as inactive or inconclusive.
# Columns and labels:
# [1] = Caspase-3/7 induction in HepG2 cells by small molecules, qHTS assay (AID 1346978); further: nearly all actives have a fitted effect of over 15% in size
# Outline: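 Caspase-3/7 induction was measured by Caspase-Glo 3/7 luminescence (30 min, room temperature) after a 17 hr compound exposure of wild-type HepG2 cells seeded at 2,000 per well and pre-incubated 5 hr.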
# [2] = Caspase-3/7 induction in CHO-K1 cells by small molecules, qHTS cell viability counter screen (AID 1346979); further: nearly all actives have a fitted effect of over 35% in size; further: potency means the concentration at half of the fitted maximal effect
# Outline: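 Cytotoxicity counter screen run in parallel with the caspase-3/7 assay: CHO-K1 cells, 16hr compound treatment at 37C, then CellTiter-Fluor for 1hr before fluorescence reading.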
# [3] = Caspase-3/7 induction in CHO-K1 cells by small molecules, qHTS assay (AID 1346980); further: nearly all actives have a fitted effect of over 15% in size
# Outline: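 Luminescent Caspase-Glo 3/7 read (30min, room temperature) quantified apoptosis induction. Cells were wild-type CHO-K1, treated with compound for 17hr at 37 C and 5% CO2.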
# [4] = Caspase-3/7 induction in HepG2 cells by small molecules, qHTS cell viability counter screen (AID 1346981); further: nearly all actives have a fitted effect of over 30% in size; further: potency means the concentration at half of the fitted maximal effect
# Outline: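 The parent HepG2 line is plated at 2,000 cells per well and rested 5 hr before compound pinning from DMSO stocks. Following a 16-hr treatment at 37 C, a fluorogenic live-cell substrate (CellTiter-Fluor) reports viability after 1 hr.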
# [5] = target: Nuclear receptor subfamily 1 group I member 2 (Homo sapiens) (UniProt O75469); test: Human pregnane X receptor (PXR) small molecule agonists, qHTS assay (AID 1346982); further: nearly all actives have a fitted effect of over 35% in size; further: potency means the concentration at half of the fitted maximal effect
# Outline: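 After plating in 5% charcoal-stripped FBS and a 5 hr rest, PXR-Luc HepG2 cells received compounds in DMSO. Following 24 hr at 37 C, ONE-Glo was added and light output read.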
# [6] = target: Nuclear receptor subfamily 1 group I member 2 (Rattus norvegicus) (UniProt Q9R1A7); test: Rat pregnane X receptor (rPXR) activation by small molecules, qHTS assay (AID 1346983); settings: rPXR luciferase reporter cells, One-Glo luminescence, 24 h; max activation: stronger effect = higher value; further: nearly all actives have a fitted effect of over 20% in size
# Outline: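 Luminescent readout (One-Glo luciferase, 30 min room temperature) followed 24 hr compound treatment at 37 C of rPXR cells plated 2,000 per well and preincubated 5hr; qHTS format with compounds delivered in DMSO.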
# [7] = target: Nuclear receptor subfamily 1 group I member 2 (Homo sapiens) (UniProt O75469); test: CYP3A4 induction through human pregnane X receptor (PXR) by small molecules, qHTS assay (AID 1346984); further: nearly all actives have a fitted effect of over 40% in size
# Outline: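 Human PXR activation is tracked via CYP3A4 promoter-luciferase in DPX-2 (HepG2) cells. Compounds treat cells for 24hr at 37C, and luminescence is read after One-Glo.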
# [8] = target: Nuclear receptor subfamily 1 group I member 2 (Homo sapiens) (UniProt O75469); test: Human pregnane X receptor (PXR) activation by small molecules, qHTS assay (AID 1346985); further: nearly all actives have a fitted effect of over 40% in size
# Outline: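 DPX-2 cells (HepG2 co-transfected with a PXR response element and a CYP3A4-promoter luciferase construct) were seeded at 2,000 per well, rested 5 hr at 37C, then exposed to DMSO-dissolved compounds for 24 hr. Activation was read as luciferase luminescence.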
# [9] = target: Cytochrome P450 2D6 (Homo sapiens) (UniProt P10635); test: Cytochrome P450 Family 2 Subfamily D Member 6 (CYP2D6) small molecule antagonists: luciferase reporter qHTS assay (AID 1671196); further: nearly all actives have a fitted effect of over 50% in size; further: potency means the concentration at half of the fitted maximal effect
# Outline: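 Quantitative HTS of Tox21 chemicals against CYP2D6 using a luminescent proluciferin substrate. After NADPH addition, 1 h room-temperature reaction; luminescence recorded 20 min post detection reagent.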
# [10] = target: Cytochrome P450 2C19 (Homo sapiens) (UniProt P33261); test: Cytochrome P450 Family 2 Subfamily C Member 19 (CYP2C19) small molecule antagonists: luciferase reporter qHTS assay (AID 1671197); further: nearly all actives have a fitted effect of over 65% in size; further: potency means the concentration at half of the fitted maximal effect
# Outline: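 CYP2C19 P450-Glo, 1536-well qHTS. Cpd + enzyme/proluciferin substrate 10 min RT; + NADPH regen, 37C 1 h; stop with luciferin detection reagent, 20 min RT, luminescence (RLU). Pos ctrl ketoconazole.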
# [11] = target: Cytochrome P450 2C9 (Homo sapiens) (UniProt P11712); test: Cytochrome P450 Family 2 Subfamily C Member 9 (CYP2C9) small molecule antagonists: luciferase reporter qHTS assay (AID 1671198); further: nearly all actives have a fitted effect of over 50% in size; further: potency means the concentration at half of the fitted maximal effect
# Outline: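 Enzyme-substrate mix preincubated with compound 10 min at room temperature; reaction started with NADPH regeneration solution, 1 h 37C. Luminescent luciferin product read after 20 min detection reagent.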
# [12] = target: Cytochrome P450 1A2 (Homo sapiens) (UniProt P05177); test: Cytochrome P450 Family 1 Subfamily A Member 2 (CYP1A2) small molecule antagonists: luciferase reporter qHTS assay (AID 1671199); further: nearly all actives have a fitted effect of over 50% in size; further: potency means the concentration at half of the fitted maximal effect
# Outline: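 Quantitative high-throughput format using the P450-Glo CYP1A2 system. Reaction initiated by NADPH regeneration solution, 1 h at room temperature, then stopped with detection reagent; luminescence measured 20 min later.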
# [13] = target: Cytochrome P450 3A4 (Homo sapiens) (UniProt P08684); test: Cytochrome P450 Family 3 Subfamily A Member 4 (CYP3A4) small molecule antagonists: luciferase reporter qHTS assay (AID 1671201); further: nearly all actives have a fitted effect of over 50% in size; further: potency means the concentration at half of the fitted maximal effect
# Outline: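 qHTS, 1536-well. CYP3A4 + proluciferin substrate, cpd 10 min RT → NADPH regen 1 h RT → detection reagent 20 min → luminescence (RLU). Ketoconazole positive control.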
# [14] = Human pregnane X receptor (PXR) small molecule agonists, qHTS cell viability counter screen (AID 1346977); further: nearly all actives have a fitted effect of over 50% in size; further: potency means the concentration at half of the fitted maximal effect
# Outline: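 Cytotoxicity counter screen run in the same wells as the PXR luciferase assay, using PXR-Luc HepG2 cells in charcoal-stripped serum medium. Viability: CellTiter-Fluor fluorescence after 24hr compound treatment.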
# [15] = target: Voltage-gated inwardly rectifying potassium channel KCNH2 (Homo sapiens) (UniProt Q12809); test: Human Ether-a-go-go-Related Gene (hERG) channel small molecule antagonists: fluorescence cell-based qHTS assay (AID 1671200)
# Outline: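 Fluorescence at 540 nm emission (480 nm excitation) was recorded kinetically for 2 min at 1-second intervals once the thallium-containing stimulus reached cells previously loaded with FluxOR II dye.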
# Cytochrome P450 2C19 (Homo sapiens), sequence (P33261 whole entry, looked up): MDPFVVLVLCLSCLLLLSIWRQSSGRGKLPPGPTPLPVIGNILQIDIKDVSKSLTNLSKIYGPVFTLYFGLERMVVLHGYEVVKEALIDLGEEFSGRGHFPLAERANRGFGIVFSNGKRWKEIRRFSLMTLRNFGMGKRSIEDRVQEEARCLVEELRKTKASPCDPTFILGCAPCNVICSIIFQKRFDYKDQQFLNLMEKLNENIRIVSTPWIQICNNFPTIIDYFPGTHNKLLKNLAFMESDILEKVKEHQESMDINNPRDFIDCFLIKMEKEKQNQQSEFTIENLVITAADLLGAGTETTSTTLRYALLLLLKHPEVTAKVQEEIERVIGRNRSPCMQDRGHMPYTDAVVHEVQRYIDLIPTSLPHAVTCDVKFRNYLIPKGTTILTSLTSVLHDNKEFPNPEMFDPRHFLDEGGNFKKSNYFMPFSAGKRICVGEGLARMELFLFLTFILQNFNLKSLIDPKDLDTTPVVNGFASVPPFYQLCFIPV
# Cytochrome P450 1A2 (Homo sapiens), sequence (P05177 whole entry, looked up): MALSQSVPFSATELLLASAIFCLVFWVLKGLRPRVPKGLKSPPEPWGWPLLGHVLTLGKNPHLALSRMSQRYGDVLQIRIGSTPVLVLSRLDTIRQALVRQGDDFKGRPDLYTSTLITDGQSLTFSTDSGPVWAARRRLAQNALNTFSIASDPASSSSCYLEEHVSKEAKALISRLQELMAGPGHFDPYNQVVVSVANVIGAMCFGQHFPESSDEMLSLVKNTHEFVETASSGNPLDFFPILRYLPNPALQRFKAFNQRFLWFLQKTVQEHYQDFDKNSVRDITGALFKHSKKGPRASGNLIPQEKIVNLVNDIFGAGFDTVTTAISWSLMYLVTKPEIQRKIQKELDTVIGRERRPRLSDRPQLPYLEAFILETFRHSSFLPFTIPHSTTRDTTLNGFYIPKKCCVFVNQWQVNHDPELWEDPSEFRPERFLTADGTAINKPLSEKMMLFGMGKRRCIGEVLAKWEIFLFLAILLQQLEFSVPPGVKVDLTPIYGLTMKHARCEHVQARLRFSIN
# Cytochrome P450 3A4 (Homo sapiens), sequence (P08684 whole entry, looked up): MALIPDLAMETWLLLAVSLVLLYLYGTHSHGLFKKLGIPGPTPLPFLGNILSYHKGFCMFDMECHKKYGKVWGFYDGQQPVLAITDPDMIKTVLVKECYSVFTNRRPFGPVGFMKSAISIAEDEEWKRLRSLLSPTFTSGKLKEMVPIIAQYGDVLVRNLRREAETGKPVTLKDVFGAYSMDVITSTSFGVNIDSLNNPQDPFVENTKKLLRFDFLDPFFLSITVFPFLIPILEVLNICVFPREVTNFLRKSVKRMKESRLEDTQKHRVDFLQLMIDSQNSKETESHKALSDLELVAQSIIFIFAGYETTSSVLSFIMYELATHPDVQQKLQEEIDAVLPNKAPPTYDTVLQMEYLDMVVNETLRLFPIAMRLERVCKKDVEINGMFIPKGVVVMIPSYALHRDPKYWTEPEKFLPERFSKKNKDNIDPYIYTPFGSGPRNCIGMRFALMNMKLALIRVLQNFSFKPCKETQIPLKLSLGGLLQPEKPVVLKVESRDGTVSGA
# Voltage-gated inwardly rectifying potassium channel KCNH2 (Homo sapiens), sequence (Q12809 whole entry, looked up): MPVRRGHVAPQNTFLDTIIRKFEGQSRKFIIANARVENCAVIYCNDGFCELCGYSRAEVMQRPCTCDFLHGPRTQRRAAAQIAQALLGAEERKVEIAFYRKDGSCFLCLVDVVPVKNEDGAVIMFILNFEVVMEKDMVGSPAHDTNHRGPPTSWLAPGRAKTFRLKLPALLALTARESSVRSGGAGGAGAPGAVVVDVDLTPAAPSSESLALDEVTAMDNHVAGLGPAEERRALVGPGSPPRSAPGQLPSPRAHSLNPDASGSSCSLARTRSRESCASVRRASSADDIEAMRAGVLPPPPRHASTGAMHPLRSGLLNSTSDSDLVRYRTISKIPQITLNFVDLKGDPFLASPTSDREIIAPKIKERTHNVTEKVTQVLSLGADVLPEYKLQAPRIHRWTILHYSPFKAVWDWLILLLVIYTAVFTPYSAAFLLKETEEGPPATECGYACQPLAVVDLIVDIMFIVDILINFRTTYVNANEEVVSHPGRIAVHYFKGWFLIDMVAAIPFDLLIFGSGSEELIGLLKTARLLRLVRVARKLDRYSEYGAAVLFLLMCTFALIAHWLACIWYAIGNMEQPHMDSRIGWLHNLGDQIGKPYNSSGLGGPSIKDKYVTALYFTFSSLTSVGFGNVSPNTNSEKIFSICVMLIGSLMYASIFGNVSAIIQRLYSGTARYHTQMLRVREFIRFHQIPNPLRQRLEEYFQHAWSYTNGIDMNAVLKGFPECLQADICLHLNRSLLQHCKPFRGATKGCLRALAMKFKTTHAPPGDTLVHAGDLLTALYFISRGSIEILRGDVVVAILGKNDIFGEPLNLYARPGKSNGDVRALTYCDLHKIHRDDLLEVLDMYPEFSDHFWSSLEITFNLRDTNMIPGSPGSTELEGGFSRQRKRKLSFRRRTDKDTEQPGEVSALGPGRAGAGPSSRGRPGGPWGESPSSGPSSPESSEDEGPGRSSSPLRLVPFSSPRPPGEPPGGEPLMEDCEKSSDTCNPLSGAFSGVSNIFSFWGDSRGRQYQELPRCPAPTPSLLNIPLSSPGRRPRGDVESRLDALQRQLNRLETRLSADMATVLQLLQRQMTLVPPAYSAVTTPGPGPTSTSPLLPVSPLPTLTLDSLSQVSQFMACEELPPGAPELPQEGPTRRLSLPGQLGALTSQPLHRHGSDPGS
# Cytochrome P450 2C9 (Homo sapiens), sequence (P11712 whole entry, looked up): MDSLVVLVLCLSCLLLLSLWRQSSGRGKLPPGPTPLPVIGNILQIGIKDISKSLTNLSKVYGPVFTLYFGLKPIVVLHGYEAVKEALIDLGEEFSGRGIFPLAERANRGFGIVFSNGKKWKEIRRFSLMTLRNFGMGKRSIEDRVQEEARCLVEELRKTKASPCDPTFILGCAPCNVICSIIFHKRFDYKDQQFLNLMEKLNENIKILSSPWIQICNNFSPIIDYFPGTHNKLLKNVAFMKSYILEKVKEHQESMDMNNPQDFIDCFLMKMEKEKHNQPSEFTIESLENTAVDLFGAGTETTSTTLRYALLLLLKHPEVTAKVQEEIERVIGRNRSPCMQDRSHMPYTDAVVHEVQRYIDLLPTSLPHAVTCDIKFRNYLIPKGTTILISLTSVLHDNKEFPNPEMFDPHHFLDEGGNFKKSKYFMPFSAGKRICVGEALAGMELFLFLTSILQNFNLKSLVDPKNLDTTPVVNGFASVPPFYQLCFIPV
# Nuclear receptor subfamily 1 group I member 2 (Homo sapiens), sequence (O75469 whole entry, looked up): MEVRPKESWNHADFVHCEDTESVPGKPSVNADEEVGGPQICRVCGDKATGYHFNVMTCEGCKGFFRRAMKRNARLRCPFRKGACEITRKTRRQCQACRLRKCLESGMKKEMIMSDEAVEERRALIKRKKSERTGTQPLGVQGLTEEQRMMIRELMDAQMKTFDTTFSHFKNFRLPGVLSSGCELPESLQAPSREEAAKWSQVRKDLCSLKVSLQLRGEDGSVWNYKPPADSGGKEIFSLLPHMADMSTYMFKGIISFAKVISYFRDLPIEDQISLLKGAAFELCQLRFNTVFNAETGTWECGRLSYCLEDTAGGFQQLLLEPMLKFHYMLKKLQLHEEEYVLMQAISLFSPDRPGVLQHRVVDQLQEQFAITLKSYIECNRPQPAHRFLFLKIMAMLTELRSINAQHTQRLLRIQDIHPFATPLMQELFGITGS
# Cytochrome P450 2D6 (Homo sapiens), sequence (P10635 whole entry, looked up): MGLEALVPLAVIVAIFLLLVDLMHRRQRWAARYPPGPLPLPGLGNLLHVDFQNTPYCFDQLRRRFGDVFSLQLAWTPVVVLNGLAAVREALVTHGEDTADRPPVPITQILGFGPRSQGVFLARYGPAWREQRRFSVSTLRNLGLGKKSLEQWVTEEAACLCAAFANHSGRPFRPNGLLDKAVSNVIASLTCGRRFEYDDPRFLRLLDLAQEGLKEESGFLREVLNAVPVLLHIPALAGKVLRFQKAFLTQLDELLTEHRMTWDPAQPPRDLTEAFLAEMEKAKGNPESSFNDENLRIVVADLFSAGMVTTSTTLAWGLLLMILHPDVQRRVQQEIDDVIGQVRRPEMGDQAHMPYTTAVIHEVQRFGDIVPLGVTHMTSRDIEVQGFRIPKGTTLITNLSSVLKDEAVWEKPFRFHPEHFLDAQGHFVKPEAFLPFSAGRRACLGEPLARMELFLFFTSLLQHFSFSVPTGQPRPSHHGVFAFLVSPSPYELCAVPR
# Nuclear receptor subfamily 1 group I member 2 (Rattus norvegicus), sequence (Q9R1A7 whole entry, looked up): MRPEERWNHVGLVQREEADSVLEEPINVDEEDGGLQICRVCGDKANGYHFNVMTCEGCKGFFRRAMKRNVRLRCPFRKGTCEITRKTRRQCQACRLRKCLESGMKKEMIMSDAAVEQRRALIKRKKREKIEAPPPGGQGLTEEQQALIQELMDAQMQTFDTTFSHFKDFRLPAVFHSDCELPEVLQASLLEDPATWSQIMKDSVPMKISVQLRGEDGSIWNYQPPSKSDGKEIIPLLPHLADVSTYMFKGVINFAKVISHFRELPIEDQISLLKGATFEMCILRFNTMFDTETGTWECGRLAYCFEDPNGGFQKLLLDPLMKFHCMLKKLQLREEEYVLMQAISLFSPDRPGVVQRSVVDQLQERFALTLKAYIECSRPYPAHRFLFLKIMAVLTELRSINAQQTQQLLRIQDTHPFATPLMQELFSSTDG
Structure (SMILES),Potency [1],Potency [2],outcome [3],Potency [4],Potency [5],max activation [6],Potency [7],Potency [8],Potency [9],Potency [10],Potency [11],Potency [12],Potency [13],Potency [14],Potency [15]
CCCCCCCCCCCCCCCCCC(=O)OCC(O)CO (centres undefined),inactive,inactive,inactive,inactive,inactive,0.317% (inactive),inactive,inactive,inactive,inactive,inactive,inactive,inactive,–,–
NC(N)=NC(N)=NCCc1ccccc1,inactive,inactive,inactive,inactive,inactive,-11.7% (inactive) and -9.14% (inactive),inactive,inactive,5 µM (active) and 10 µM (active) and 8.71 µM (active),inactive,–,–,inactive,–,–
CC(C)=CCC/C(C)=C/CO,inactive,inactive,inactive,inactive,–,–,–,–,–,–,–,–,–,inactive,inactive
CO[C@H]1C=CO[C@@]2(C)Oc3c(C)c(O)c4c(O)c(c(/C=N/N5CCN(C)CC5)c(O)c4c3C2=O)NC(=O)/C(C)=C\C=C[C@H](C)[C@H](O)[C@@H](C)[C@@H](O)[C@@H](C)[C@H](OC(C)=O)[C@@H]1C,inactive,30.8 µM (active) and 34.8 µM (active) and 26.6 µM (active),inactive,27.4 µM (active) and 34.8 µM (active) and 23.7 µM (active),–,-4.8% (inactive),–,–,inactive,35.8 µM (active) and 50.8 µM (active) and 9.77 µM (active),–,inactive,–,35.5 µM (active) and 19.6 µM (active) and 23.7 µM (active),–
Cc1c(N(C)C)c(=O)n(-c2ccccc2)n1C,inactive,inactive,inactive,inactive,55.4 µM (active) and inactive,–,–,–,inactive,32.2 µM (active) and inactive,inactive,25.6 µM (active),inactive,inactive,–
O=C1CCCCCN1,inactive,1.73 µM (active) and inactive,inactive,inactive,inactive,–,–,–,inactive,40 µM (active) and inactive,inactive,inactive,inactive,7.08 µM (active) and inactive,–
CCCCCCCCCCCCCC(=O)OC(C)C,inactive,inactive,inactive,inactive,inactive,-1.74% (inactive),inactive,inactive,inactive,inactive,inactive,inactive,inactive,–,inactive
CC(C)(C)NCC(O)c1ccc(O)c(CO)c1 (centres undefined),inactive,inactive,inactive,inactive,inactive,–,–,–,inactive,inactive,inactive,inactive,inactive,–,–
COc1ccccc1NC(=O)CC(C)=O,inactive,inactive,inactive,inactive,61.1 µM (active),–,–,–,inactive,78.5 µM (active) and inactive,inactive,31.3 µM (active) and 35.6 µM (active),63.3 µM (active),–,inactive
CC(C)CC(C)CC(O)CC(C)C (centres undefined),inactive,inactive,inactive,inactive,inactive,–,–,–,inactive,inactive,inactive,inactive,inactive,–,inactive
CCc1cc(C(N)=S)ccn1,inactive,inactive,inactive,inactive,–,–,–,–,–,–,–,–,–,–,inactive
COC(=O)C1CCC(C(=O)OC)CC1 (centres undefined),inactive,inactive,inactive,inactive,inactive,–,–,–,inactive,inactive,inactive,inactive,inactive,–,–
C=C(C)C(N)=O,inactive,inactive,inactive,inactive,inactive,–,–,–,inactive,inactive,–,inactive,inactive,–,–
Nc1ccc(N=Nc2ccccc2)c(N)n1,inactive,48.8 µM (active) and 48.6 µM (active) and 26.6 µM (active),inactive,21.1 µM (active),27.4 µM (active) and 27.3 µM (active) and 6.68 µM (active),–,–,–,40.1 µM (active) and 35.6 µM (active) and 12.3 µM (active),20.1 µM (active) and 28.3 µM (active) and 9.77 µM (active),20.1 µM (active) and 28.3 µM (active) and 17.4 µM (active),–,–,–,inactive
NC(=O)N1c2ccccc2C=Cc2ccccc21,inactive,inactive,inactive,inactive,54.2 µM (active) and inactive,–,–,–,1.99 µM (active) and inactive,70.6 µM (active) and inactive,inactive,inactive,inactive,–,inactive
NC(=O)N/N=C/c1ccc([N+](=O)[O-])o1,inactive,inactive and 42.4 µM (active) and 29.8 µM (active),inactive,inactive and 58.4 µM (active),inactive and 7.7 µM (active),-4.99% (inactive),inactive,–,inactive,inactive and 39.9 µM (active) and 43.6 µM (active),inactive,inactive and 41.5 µM (active),inactive,–,inactive
CC(C)Cc1ccc(C(C)C(=O)O)cc1 (centres undefined),inactive,inactive,inactive,inactive,inactive,–,–,–,inactive,inactive,–,inactive,inactive,–,inactive

# From PubChem BioAssay (Tox21)
